Screening data (PubChem)
Rows were chosen to be rich in hits. Some 2.4% of all compounds tested hit in one or more screens of this group.
SENP7 inh – blocks the human protease SENP7; Q9BQF6; recombinant SENP7, Z-RLRGG-aminoluciferin luminescence, 40 min; inhibition, % at 5 µM; 1.5% of 330,000 active;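 active = inhibition above about 50% at the single test dose, limit read from the data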;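 also: plate controls were DMSO with enzyme for no effect and no enzyme buffer wells for full effect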
Target sequence (Q9BQF6 706-1050 limits assumed): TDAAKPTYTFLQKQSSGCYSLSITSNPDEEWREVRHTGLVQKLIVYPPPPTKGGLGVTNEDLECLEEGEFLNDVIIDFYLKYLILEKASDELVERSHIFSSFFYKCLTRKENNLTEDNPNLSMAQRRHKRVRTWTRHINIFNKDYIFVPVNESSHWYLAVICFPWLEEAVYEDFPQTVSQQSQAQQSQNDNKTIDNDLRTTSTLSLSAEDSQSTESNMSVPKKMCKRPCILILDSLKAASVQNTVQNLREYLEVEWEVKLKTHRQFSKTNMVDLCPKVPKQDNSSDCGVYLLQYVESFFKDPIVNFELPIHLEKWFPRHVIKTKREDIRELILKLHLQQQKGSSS
SENP8 block-1 – inhibitors of human SENP8 protease | recombinant SENP8, Nedd8 substrate fluorescence | inhibition, % at 20 µM | 0.64% of 360,000 active | AID 602440; in the data active = inhibition mostly above about 40%, no sharp cut-off; inactive = mostly below about 27%
Target sequence (Q96LD8 whole entry, looked up): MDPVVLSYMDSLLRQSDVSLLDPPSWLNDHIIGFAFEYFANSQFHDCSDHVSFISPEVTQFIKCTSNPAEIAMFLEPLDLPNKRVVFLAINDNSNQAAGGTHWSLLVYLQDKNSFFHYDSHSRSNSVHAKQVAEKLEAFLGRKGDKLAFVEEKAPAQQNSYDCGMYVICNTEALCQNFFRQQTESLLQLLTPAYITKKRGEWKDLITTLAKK
SENP6 inh – inhibitors of human SENP6 protease | inhibition, % at 10 µM | Q9GZR1 | Recombinant SENP6 catalytic domain, aminoluciferin luminescence | AID 2599 | 1.8% of 330,000 active;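 active = inhibition above about 50% at the single tested dose, limit read from the data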;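 also: plate controls were DMSO wells with enzyme for no effect and DMSO wells lacking enzyme for full effect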
Platelet DG rel – platelet dense granule release activity; inhibition, %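 (compounds screened at 7.5 µM in platelet-rich plasma)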; human platelet-rich plasma, SFLLRN dense granule ATP release, luminescence; 0.22% of 300,000 active;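 active = mean replicate score, as percent of positive control, at or above 50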
SENP8 block-2 – blocks the human protease SENP8. Q96LD8. purified SENP8, Z-RLRGG-aminoluciferin cleavage, luminescence. inhibition, % at 10 µM. 1.2% of 330,000 active; in the data active = inhibition above about 50%
Starred values were filed as active, the others as inactive; i = inactive; . = no result shown.

SMILES	SENP7 inh	SENP8 block-1	SENP6 inh	Platelet DG rel	SENP8 block-2
Cc1nc2c(=O)n(C)c(=O)nc-2n(C)n1	96*	132*	87*	40	96*
CCSC(=O)N1CCCCCC1	3	9	-4	.	6
COc1ccc(CN2CCNCC2)cc1	-8	10	-6	-2	-6
C[n+]1c2ccccc2nc2ccc(NCCO)cc21	41	90*	81*	4	71*
COC(=O)C(O)(c1c[nH]c2ccccc12)C(F)(F)F (stereo not given)	7	18	-11	-3	-1
COC(=O)C1=C(c2ccc(-c3ccccc3)c(F)c2)C[C@@H]2CC[C@H]1N2C(=O)N1CCCC1	-1	10	-3	.	-7
N#CC(C#N)=NNc1ccc(S(N)(=O)=O)cc1	3	44*	5	5	-4
C[C@]12CCC3C(CC[C@H]4C[C@@H](O)CC[C@]34C)C1C[C@@H](Br)[C@H]2O (stereo not given in full)	-1	20	5	.	10
CCn1nc(-c2ccccc2)nc2c(=O)n(C)c(=O)nc1-2	96*	17	89*	4	92*
C[C@@H]1CN([C@@H](C)CO)C(=O)CCCn2nncc2CO[C@@H]1CN(C)C(=O)Oc1ccccc1	.	7	.	.	.
CN1Cc2cnnn2-c2ccccc2C1c1ccccc1 (stereo not given)	.	7	.	.	.
COC(=O)C1=CO[C@@H](C)[C@H]2CN3CC[C@]4(C(=O)Nc5ccccc54)[C@@H]3C[C@H]12	-8	35	1	1	-2
O=C(O)CC1OCC=C2CN3CCC45C6=CC(=O)C(=O)C([N+](=O)[O-])=C6NC4C1C2CC35 (stereo not given)	.	112*	.	-9	.
CCCOC(=O)c1c(N)n(Cc2cccs2)c2nc3ccccc3nc12	-2	-284	5	0	-2
CC(C)C[C@H]1C(=O)N2CCC[C@H]2[C@]2(O)O[C@](NC(=O)[C@@H]3C=C4c5cccc6[nH]cc(c56)C[C@H]4N(C)C3)(C(C)C)C(=O)N12	21	-396	51*	.	36
CCCCCn1c(N)c(C(=O)NCCN2CCOCC2)c2nc3ccccc3nc21	3	-490	11	5	9
COc1cc2[nH]c(=O)n(-c3ccccc3)c(=O)c2cc1OC	-4	-320	-3	2	-1
C[C@]12CC[C@@H]3c4ccc(O)c(O)c4CC[C@H]3[C@@H]1CC[C@@H]2O	4	45*	-2	3	13
C/C(CC(c1ccccc1)c1c(O)c2ccccc2oc1=O)=N\Nc1ccc([N+](=O)[O-])cc1[N+](=O)[O-] (stereo not given)	-6	-3	95*	3	-4
O=C1C(=O)c2ccccc2-c2ccccc21	97*	108*	97*	1	93*
Cc1nc(C)c(C(=O)NN=Cc2ccc(N(CCCl)CCCl)cc2)s1	.	-463	.	.	.
Nc1ccccc1C(=O)OCC(=O)c1ccc2c(c1)OCCO2	98*	-140	95*	27	95*
CN(C)C(=O)Oc1cccc(-c2cn3cc(Cl)ccc3n2)c1	4	-185	-11	-17	-1
c1cncc(C2Nc3cccc4cccc(c34)N2)c1	3	52*	35	7	14
COC(=O)C1C=C2c3cccc4[nH]cc(c34)CC2N(C)C1 (stereo not given)	18	.	54*	.	38
SMILES	SENP7 inh	SENP8 block-1	SENP6 inh	Platelet DG rel	SENP8 block-2
Cc1cc(C=C2C(=O)N(C)C(=S)N(C)C2=O)c(C)n1C1CCCCC1	-2	41*	4	-3	-3
CNC(=O)Oc1ccc(-c2cn3cc(C)ccc3n2)cc1	79*	-300	81*	21	67*
O=C(O)[C@H]1C[C@@H]1[C@H](NP(=O)(c1ccccc1)c1ccccc1)c1ccccc1	-6	8	-7	-5	-3
COc1cc(/C=C2\C[C@H]3[C@@H]4CC=C5C[C@@H](N6CCCC6)CC[C@]5(C)[C@H]4CC[C@]3(C)[C@H]2O)cc(OC)c1OC	.	0	.	.	.
CCC(=O)c1ccc(OC)c(OC)c1	12	-7	-19	-2	-5
COc1cc(O)c(C(=O)O)c(-c2cc(O)c(O)cc2C)c1	-3	66*	11	-1	6
C=CCN1C(=O)NC(=O)/C(=C/c2c(CCN(C)C(=O)c3ccccc3)cc3c(c2OC)OCO3)C1=O	-8	54*	-20	6	-1
COc1cc(C2c3cc4c(cc3CC3COC(=O)C32)OCO4)cc(OC)c1OC (stereo not given)	8	8	12	.	-1
CCNC(=O)[C@H]1O[C@@H](n2cnc3c(N)ncnc32)[C@H](O)[C@@H]1O	8	0	4	84*	-1
CCN1/C(=C/C=C/C2=[N+](CC)c3ccccc3C2(C)C)C(C)(C)c2ccccc21	.	41*	.	.	.
C1CC2OC2CC1C1CO1 (stereo not given)	0	3	-15	.	-7
O=P1(NCCCl)OCCC(OO)N1CCCl (stereo not given)	.	-12	.	.	.
CCN(CC)c1ccc(N=Cc2c(O)n(Cc3ccco3)c(=O)[nH]c2=O)cc1	6	-7	-4	.	1
CCCC(=O)NC1=C(N2CC2)C(=O)C(NC(=O)CCC)=C(N2CC2)C1=O	.	66*	.	.	.
COc1ccc(NC2Oc3cc4c(cc3C(c3cc(OC)c(OC)c(OC)c3)C2C)OCO4)cc1 (stereo not given)	.	52*	.	.	.
CCN(CCO)c1ccc(N=Cc2c(O)n(C)c(=S)[nH]c2=O)cc1	54*	55*	40	-6	8
CN1CCN(c2ccc([N+](=O)[O-])cc2Cl)CC1	8	18	15	2	2
O=[N+]([O-])c1ccc(N(CCO)CCO)c2c1no[n+]2[O-]	.	51*	.	.	.
CC(OC(=O)c1cn(C)c2ccccc12)C(=O)N(C)c1ccccc1 (stereo not given)	0	4	-3	.	8
BrCC(Br)(Br)Br	7	1	-6	.	8
CNC(=S)N(C)CCc1cc2c(c(OC)c1C=C1C(=O)NC(=O)NC1=O)OCO2	-4	-135	-9	-13	-5
Nc1c(C(=O)NCc2ccco2)c2nc3ccccc3nc2n1Cc1ccccc1	14	-395	16	-3	11
CNc1ccc2nc3ccccc3[n+](C)c2c1	30	72*	66*	3	47
CCCCOC1OCN(C2CCCCC2)CC1(C)C (stereo not given)	.	6	.	.	.
Cc1[nH]nc2ccc(-c3cncc(OC[C@@H](N)Cc4c[nH]c5ccccc45)c3)cc12	.	0	.	.	.
CC1Oc2cc3c(-c4c(O)cc(O)c5c(O)c6c(cc45)OC(C)C(C)C6=O)c(O)cc(O)c3c(O)c2C(=O)C1C (stereo not given)	16	89*	28	0	7
CC1CN(c2ccccn2)C(C)CN1C(=O)C(O)(c1ccccc1)c1ccccc1 (stereo not given)	.	-25	.	.	.
CC(=O)NC1=C(N2CC2C)C(=O)C(NC(C)=O)=C(N2CC2C)C1=O (stereo not given)	.	65*	.	.	.
CC(N)Cc1ccccc1Sc1ccc(O)cc1 (stereo not given)	-5	.	2	76*	-10
O=c1oc2ccccc2c(O)c1C(c1ccc([N+](=O)[O-])cc1)c1c(O)c2ccccc2oc1=O	.	-4	.	0	.
